In PubChem BioAssay AID2284147 (EPA ToxCast) one finds AC50 data, which are given here for 1 molecule.

Active and inactive are the calls of the source. Rule for the calls: active = hit-call score of the fitted dose curve at least 0.9, where 1 is the maximum; inactive = score below 0.9.

Chain of human Angiotensin Receptor AT2 Antagonism, AGTR2 (gene 186) (P50052 whole entry, looked up): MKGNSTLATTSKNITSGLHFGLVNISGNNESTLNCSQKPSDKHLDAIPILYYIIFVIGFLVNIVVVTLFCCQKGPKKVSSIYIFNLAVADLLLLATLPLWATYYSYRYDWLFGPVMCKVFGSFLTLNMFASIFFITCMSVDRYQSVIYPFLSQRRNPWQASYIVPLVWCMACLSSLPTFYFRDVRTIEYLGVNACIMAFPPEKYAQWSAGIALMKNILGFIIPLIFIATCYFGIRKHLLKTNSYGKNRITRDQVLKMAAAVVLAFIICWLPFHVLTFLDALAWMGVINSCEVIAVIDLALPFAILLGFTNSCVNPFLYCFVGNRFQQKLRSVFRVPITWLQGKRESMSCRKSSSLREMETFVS

The test has as its target human Angiotensin Receptor AT2 Antagonism, AGTR2 (gene 186) (UniProt P50052). Nature of the test: ERF_TW_GPCR_hAGTR2: Eurofins (ERF) G Protein-Coupled Receptor (GPCR) Radioligand Binding LeadHunter Assay for human Angiotensin Receptor AT2 Antagonism. The protocol: ERF_TW_GPCR_hAGTR2 is a biochemical, single-readout assay that uses extracted gene-proteins in a cell-free assay. Measurements were taken 3 hour after chemical dosing in a 96-well plate. See AT2 Human Angiotensin GPCR Binding (Agonist Radioligand) Assay, Panlabs.ERF_TW_GPCR_hAGTR2 is an assay component calculated from the ERF_TW_GPCR_hAGTR2 assay. It is designed to measure radioligand binding using a type of binding reporter as detected by scintillation counting with radiometry technology.Data from the assay component ERF_TW_GPCR_hAGTR2 was analyzed at the assay endpoint, ERF_TW_GPCR_hAGTR2, in the positive analysis fitting direction relative to DMSO as the negative control and baseline of activity. Using a type of binding reporter, gain-of-signal activity can be used to understand changes in radioligand binding as they relate to gene AGTR2. To generalize the intended target to other relatable targets, this assay endpoint is annotated to the gpcr intended target family, where the subfamily is angiotensin.
Human recombinant angiotensin AT2 receptors expressed in CHO-K1 cells are used in modified Tris-HCl buffer pH 7.4. A 2.4 ug aliquot is incubated with 0.05 nM [125I] CGP-42112A for 3 hours at 37C. Non-specific binding is estimated in the presence of 10 uM (Sar1, Ile8)-Angiotensin II. Membranes are filtered and washed, the filters are then counted to determine [125I] […]
Consider `O=C(/C=C/c1ccc(O)cc1)CC(=O)/C=C/c1ccc(O)cc1`, for which the AC50 is 1.75 µM (active).

As a reminder, the AC50 is the midpoint of the concentration-response curve, whichever way the signal moves.
